# Experimental data published in PubChem BioAssay (NCI).
# This is part of a sample that, as a whole, favours compounds with a hit. Of some 83,000 tested, about 20% had one in any assay.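 48-hour exposure, single concentration, 96-well plates; percent growth endpoint where 0 means no net growth. Active: below 10.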 A number with no mark means an inactive call. Calls of active or inactive are those of the source.
# Assays:
# Assay in all cases: NCI-60 one-dose screen, 48 h (100 = growth as untreated, 0 = no growth, -100 = all killed)
# Conditions in all cases: 10 µM
# [1] = tested on: BT-549 breast
# [2] = tested on: MDA-MB-435 melanoma
# [3] = tested on: SW-620 colon
# [4] = tested on: MCF7 breast
# [5] = tested on: HCT-116 colon
# [6] = tested on: HCC-2998 colon
# [7] = tested on: KM12 colon
SMILES,growth [1],growth [2],growth [3],growth [4],growth [5],growth [6],growth [7]
Nc1nc(N)c(NC(=O)CNc2ccc(C(=O)O)cc2)c(N)n1,116%,105%,105%,91.3%,113%,107%,114%
O=C1Nc2ccccc2C1=NC1CCCCC1,96.1%,106%,105%,98%,105%,107%,95.9%
CCCCCCc1cc(N=Nc2ccc(S(=O)(=O)Nc3cc(C)nc(C)n3)cc2)c(O)cc1O,89.9%,100%,113%,92.7%,86.3%,101%,104%
COc1ccc2c(c1)nc(N)c1c3cccnc3cn21,44.3%,-14.3% (active),20.5%,20.4%,10.8%,20.2%,17.1%
NC1=NC(=O)C(c2ccccc2)(c2ccccc2)S1,118%,121%,108%,105%,106%,108%,107%
COc1ccc2nc3ccccc3c(NCCNCC(C)O)c2c1 (stereo unspecified),30.9%,1.44% (active),0.102% (active),4.08% (active),0.194% (active),-11.8% (active),9.48% (active)
c1ccc2c(c1)oc1c3cccnc3ccc21,79.7%,110%,100%,13%,84.4%,92.7%,98.9%
ClCC#CCSc1ncnc2c1ncn2CC#CCCl,27.5%,0.673% (active),2.37% (active),20.2%,-49% (active),-24.9% (active),6.96% (active)
CC1=C(N2CCOCC2)C(N2CCOCC2)=C(C)C(=O)C1=O,110%,103%,105%,92.5%,108%,109%,105%
Cc1ccc(C)c(C(O)(c2cc(C)ccc2C)C2(O)CCCCC2)c1,100%,105%,96.8%,97.6%,90.5%,108%,95.4%
N#CCCN(NC(=O)OCc1ccccc1)C(=O)OCc1ccccc1,109%,105%,102%,107%,95.4%,106%,109%
COc1cc(-c2nc(-c3nnc(-c4ccccc4Cl)o3)c3ccccn23)cc(OC)c1OC,89.5%,100%,104%,81.9%,97%,94.7%,80.5%
COc1ccc(NC2=NC(C)(CO)CS2)cc1 (stereo unspecified),98.4%,101%,104%,88.6%,102%,104%,104%
O=[N+]([O-])c1ccc(N/N=C/c2cccc3ccccc23)nc1,106%,118%,117%,75.6%,95.8%,101%,99.1%
CCCCCCN1C(=O)C2=C(c3ccc(Cl)cc3)Nc3c(c(C)nn3-c3ccccc3)C2c2ccccc21 (stereo unspecified),102%,89.8%,111%,77.8%,87.9%,92.1%,107%
O=C(O)CN1C(=O)c2cccc3cccc(c23)C1=O,104%,104%,106%,87.4%,102%,103%,107%
COc1ccc(-c2cc(/C=C/C(=O)c3cc(OC)c(OC)c(OC)c3)[nH]n2)cc1OC,24%,4.69% (active),-65.6% (active),-9.93% (active),-46.5% (active),-75.7% (active),-61.6% (active)

SMILES,growth [1],growth [2],growth [3],growth [4],growth [5],growth [6],growth [7]
C=C(NC(=O)C(=C)NC(=O)c1csc(C2=NC3c4csc(n4)C4NC(=O)c5csc(n5)C(C(C)(O)C(C)O)NC(=O)C5CSC(=N5)/C(=C/C)NC(=O)C(C(C)O)NC(=O)c5csc(n5)C3(CC2)NC(=O)C(C)NC(=O)C(=C)NC(=O)C(=C)NC(=O)C(C(C)C)NC2C=Cc3c(C(C)O)cc(nc3C2O)C(=O)OC4C)n1)C(N)=O (stereo unspecified),-35.1% (active),-65.2% (active),-8.45% (active),19.8%,-49.5% (active),-57.2% (active),-88.1% (active)
CCN(CC)CCC(CNc1c(C)cnc2cc(Cl)ccc12)c1ccc(Cl)cc1 (stereo unspecified),67.7%,-7.89% (active),51.2%,39.7%,23%,26.7%,79.8%
O=C1/C(=C/c2ccc([N+](=O)[O-])o2)Oc2ccccc21,-51.3% (active),-70.9% (active),-77.6% (active),7.13% (active),-56% (active),-1.7% (active),48.3%
COC(=O)C1(C)Cc2cc(OC(C)=O)c(OC(C)=O)cc2N1 (stereo unspecified),98.8%,73.9%,58.6%,51.7%,35.1%,112%,85.9%
O=c1c2ccccc2nc(SCCN2CCCCC2)n1CCc1ccccc1,86.3%,95.9%,89.9%,63.3%,74%,97.9%,94.2%
O=C(Nc1nc2ccccc2s1)Nc1ccc([N+](=O)[O-])cc1Cl,16.2%,40.4%,95.6%,74.3%,18.7%,76.1%,-32.4% (active)
COc1cc(-c2nc(Nc3nc4ccccc4s3)[nH]c(=O)c2C#N)cc(OC)c1O,98.1%,120%,110%,95.7%,94.7%,104%,114%
CC(C)(C)c1ccc(N2CSC(=S)N(c3ccc(C(C)(C)C)cc3)C2)cc1,98.9%,99.7%,106%,91.7%,91.8%,96.4%,96.7%
CCN(CC)CCOc1nc2ccccc2c2c1-c1ccc(OC)cc1C2=O,60.8%,-6.62% (active),-13.3% (active),0.376% (active),-93% (active),14.8%,-45.2% (active)
CC(=O)C1CCC2C3CC(F)C4=CC(=O)CCC4(C)C3C(O)CC12C (stereo unspecified),91.2%,102%,109%,94.5%,89.9%,105%,111%
O=C(CCCCCCC(=O)Nc1cccnc1)NO,69.5%,19.8%,35.6%,35.3%,9.09% (active),40%,6.19% (active)
O=C(O)CC(Cl)C(Cl)CC(=O)O (stereo unspecified),97.5%,93.8%,103%,105%,111%,110%,101%
CC(=O)c1cc(Br)ccc1O,110%,99.1%,102%,102%,112%,101%,102%
Nc1c(C(=O)Nc2ccccc2)sc2nc3c(cc12)C(O)CCC3 (stereo unspecified),66%,-27.2% (active),29.6%,18.4%,22%,17.9%,25.8%
O=C(Nc1cccc(-n2cc(-c3ccncc3)c(-c3cc(O)cc(Cl)c3)n2)c1)c1cc(C(F)(F)F)cc(C(F)(F)F)c1,73.4%,45.6%,61%,23%,24.5%,28.9%,21.2%
COc1ccc(-c2cc(/C=C3\C(=O)Nc4ccc(Cl)cc43)[nH]n2)cc1OC,99.7%,91.5%,97.1%,63.1%,73.2%,103%,29.3%
